Among all 370,000 compounds or so, about 2,400 (0.65%) were called active. This is one part of a sample in which actives are shown more often than they occur. Unmarked numbers belong to inactive results.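 The calls were made as follows: active = inhibition above the screen-wide mean plus 3 SD (cut at about 13% in these data); inactive = the rest.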

The test system of this assay is HIV-1 integrase (with human LEDGF/p75). Description: blockers of LEDGF/p75-dependent integrase strand transfer – biochemical, TR-FRET, high throughput, primary screen (AID 743269).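 Also: signal is the Cy5 over europium emission ratio at 671 and 618 nm; 0% = plate median of compound wells.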 The settings on record: TR-FRET IN-LEDGF/p75 DNA integration, Eu/Cy5; at 3.7 µM; stronger effect = higher value. For orientation: Time-resolved FRET reads energy transfer from a long-lived donor to a nearby acceptor.
With `COc1ccc(-n2nc(C(=O)NCC(=O)N3CCCCCC3)c3ccccc3c2=O)cc1Cl`, the inhibition was -4.29%.

As for `O=C(NNC(=O)c1ccccc1O)c1ccccc1O`, the inhibition was 27.2% (active). The same measure for `CCC(=O)Nc1ccc2c(c1)C(=O)N(C)[C@@H]1CC[C@@H](CC(=O)NCCc3ccccc3)O[C@H]1CO2`: -2.65%; for `COc1ccc(CN2CCN(Cc3cn(C)nc3-c3ccccc3)CC2CCO)c(C)c1C` (stereo unspecified): 3.11%. As for `Cc1ccc(C(=O)N2CCCc3ccccc32)c(Cl)c1`, the inhibition was 38% (active). For `CCOC(=O)c1ccc(NC(=O)c2c(NCc3ccccc3)[nH]c(=O)[nH]c2=O)cc1`, the inhibition was 2.44%. `COC1=C[C@H](C(=O)NCCNC(C)=O)[C@H](C)[C@@H](c2ccccc2)CC1=O`: the inhibition is -0.49%. As for `Oc1cccc(/C=N/Nc2ccc(Cl)nn2)c1O`, the figure is 18.5% (active); as for `Cc1ccc(C)c(OCCC(=O)OCC(=O)N2CCN(c3ccccc3)CC2)c1`, -9.14%. For the compound `C[C@H]([C@@H](O)[C@@H](O)[C@@H](C)C(C)(C)C)[C@H]1CC[C@H]2C3CC[C@H]4C[C@H](OS(=O)(=O)O)[C@@H](OS(=O)(=O)O)C[C@]4(C)[C@H]3CC[C@]12C` (stereo partly specified), the inhibition was 22.1% (active). `CN(C(N)=NC(=O)/C=C/c1ccccc1)C(C#Cc1ccccc1)Cc1ccccc1` (stereo unspecified): the inhibition was 2.02%. For `CCN1CCN(C(=O)C2CCN(S(=O)(=O)c3cc(Cl)ccc3Cl)CC2)CC1`, the inhibition is 1.63%. As for `COc1ccccc1C(=O)NC1CCCCN(C(C)C)C1=O` (stereo unspecified), the figure is -1.35%. As for `Cc1cc2c(c(=O)n1C)C(C(C)C)C(C#N)=C(N)O2` (stereo unspecified), the figure is 0.88%; as for `NNc1cccc(C=Cc2ccccc2)cc1=O`, 29.3% (active). Regarding `CC(=O)OCCN1CCCC12CCC(c1ccccc1)CC2` (stereo unspecified), the inhibition is -3.46%. As for `O=C(CSc1nnc2c(n1)[nH]c1ccccc12)NC1CCCCC1`, the inhibition is 4.55%.

On to `Cc1cc(C)c2nc(-c3ccco3)cc(C(=O)O)c2c1`, for which the inhibition was 57.2% (active). As for `Cc1ccc(-c2nnc(SCC(=O)Nc3ccc(Oc4ccccc4)cc3)n2Cc2ccco2)cc1`, the inhibition is -1.74%. The same measure for `Cc1ccccc1NCC(=O)N/N=C\c1ccc([N+](=O)[O-])s1`: 19.6% (active). As to `COc1ccc(-c2cc(-c3nnc(SCc4ccc([N+](=O)[O-])cc4)n3N)[nH]n2)cc1`, the inhibition is -1.38%.

Regarding `COc1cc(/C=C/C(=O)n2cnc3ccccc32)cc(OC)c1OC`, the inhibition is -2.83%.

With `CCN(CC)CCCC(C)n1c2nc(=O)[nH]c(=O)c-2nc2cc(Cl)ccc21` (stereo unspecified), the inhibition is 19.5% (active). In the case of `CCn1c(SCC(C)=O)nc2sc3c(c2c1=O)CCCC3`, the inhibition is 4.15%.

Regarding `C=C1c2c(Cl)ccc(O)c2C(O)=C2C(=O)[C@]3(O)C(O)=C(C(N)=O)C(=O)[C@@H](N(C)C)[C@@H]3[C@@H](O)C12` (stereo partly specified), the inhibition was 68% (active). The same measure for `O=C(Cc1coc2ccc3ccccc3c12)NCc1cccs1`: 0.4%. The same measure for `CC(=O)N1CCc2cc(S(=O)(=O)NCCC(=O)N3CCCC3)ccc21`: -3.8%; for `Cn1c(SCC(=O)N2CCCC2)nnc1-c1ccc2c(c1)OCO2`: 0.18%. As for `COc1ccc(/C=C2\CC3(OC(C)=O)CCCN2C3)cc1` (stereo unspecified), the figure is -2.77%. In the case of `CCOC(=O)C1CCN(C(=O)C(C)(C)NC(=O)Nc2ccccc2Cl)CC1`, the inhibition was -0.46%. The same measure for `OCCN1CCOCCOCCN(CCO)CCN(CCO)CC1`: -1.91%; for `Cc1ccc(Cn2cc(CN3[C@@H](CC(C)C)COc4ccc(Cl)cc4S3(=O)=O)nn2)cc1`: 1.01%. As for `CC(CCN1CCC(C(O)(c2ccccc2)c2ccccc2)CC1)Oc1ccc(C(F)(F)F)cc1` (stereo unspecified), the figure is -3.25%; as for `CCOC(=O)c1ccc(NC(=O)CSc2ncccn2)cc1`, 21.2% (active); as for `O=C(Nc1cc(Cl)cc(Cl)c1)OCCN1CCCC12CCC(c1ccccc1)CC2` (stereo unspecified), -0.23%. The same measure for `C=CCN1C(=O)[C@H](CC(=O)NCCCN2CCCC2=O)[C@@]2(C(=O)OCC)CCCC=C12`: -3.27%.

As to `COCCNC(=O)c1cc2c(Br)ccc(Br)c2nc1N`, the inhibition was -5.17%. As for `CCOC(=O)[C@]12CCCC3=C1N(CCC3)C(=O)[C@@H](CC(=O)NCC13CC4CC(CC(C4)C1)C3)C2`, the figure is 0.85%. For `CC(C)C(C#CC1CC1)N(Cc1ccc2c(c1)OCO2)C(N)=NC(=O)/C=C/c1cccc(C(F)(F)F)c1` (stereo unspecified), the inhibition is -0.12%. With `O=C(O)Cn1c(Cc2ccccc2)nc2ccccc21`, the inhibition was -1.98%.

Turning to `CCC(=O)c1c(CC)c2n3c1=CC[C@H]3CC(Br)C=2` (stereo partly specified), the inhibition is -2.29%. As for `COC(CNC(=O)[C@H](Cc1ccccc1)NC1(C(=O)NC2CCCCC2)CCCCC1)OC`, the figure is 2.51%; as for `CC(C)(C)c1ccc(CSc2nnc(-c3cccs3)o2)cc1`, -0.85%; as for `Cc1ccc(C(=O)N/C(=C/c2cccs2)C(=O)N2CCCCC2)cc1`, 33% (active).

For the compound `O=C(Nc1ccc(F)cc1)c1cccnc1N1CCOCC1`, the inhibition is 1.85%. `CN[C@H]1C[C@H]2c3cc(N4CCOCC4)ccc3CCN2C[C@H]1[C@H](C)O`: the inhibition was 3.07%.

As to `CCN(CC)C(=O)CC[C@@H]1CC[C@]2(CCCN(S(=O)(=O)C3CCCCC3)C2)O1`, the inhibition is -3.12%. As for `CC(C)(C)OC(=O)NCc1cc(F)ccc1/C=C/S(=O)(=O)NCCc1ccccc1`, the figure is 1.04%; as for `CC[C@@H](CCC(=O)N(c1ccccc1)c1ccccc1)C1CC1`, -0.47%; as for `CC(=O)NC(CC(=O)O)c1ccc(F)cc1` (stereo unspecified), -3.02%.

`COc1ccc(C(=O)OCCN(C)C2CN(Cc3cn(Cc4cccc(C)c4)nn3)S(=O)(=O)C2)cc1OC` (stereo unspecified): the inhibition was 4.74%. As for `CC(C)CNc1cccc2c1S(=O)(=O)N(Cc1cn(Cc3ccc(Cl)cc3)nn1)Cc1ccccc1O2`, the figure is 4.9%. As for `O=S1(=O)c2c(NCc3ccco3)cccc2Oc2ccccc2CN1Cc1cn(Cc2cccc(C(F)(F)F)c2)nn1`, the figure is -4.08%; as for `CC(=O)Nc1ccc(NC(=O)CSc2nnc(COc3ccccc3C)n2CC2CCCO2)cc1` (stereo unspecified), -8.13%. The same measure for `Cc1ccc(-n2c(SCC(=O)Nc3ccc(S(=O)(=O)Nc4nccs4)cc3)nnc2-c2cccnc2)cc1`: 8.17%. For `CCOC(=O)C1=C(C)NC2=C(C(=O)CC(C)(C)C2)C1c1ccc2c(c1)OCO2` (stereo unspecified), the inhibition was -1.19%.

As usually defined, the inhibition is the relative decrease from the control value, in per cent.
